Data as given in PubChem BioAssay AID1159580 (chemical genetic matrix, 2015).
“And” between values parts separate entries of the source, which are not always exact repeats. Equal entries are not always repeated. The whole screen tested about 5,500 compounds, of which about 2,000 (36%) were called active. Not shown: some 18% with an inconclusive outcome. No stated cut-off is given here; in the data, active means normalized growth mostly below about 0.91 (no sharp cut-off); inconclusive means no clear call, values can overlap the other calls; inactive means mostly above about 0.92. The list shows a part of the results.

Assay: chemical genetic growth profiling, strain panel (AID 1159580);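 further: tested at 20 µM; growth read once vehicle control cultures reached saturation at 30 °C; 1 = growth at the plate median or of vehicle wells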
Conditions: growth OD

Measured: normalized growth

O=C(O)CC[N+](=O)[O-]
inactive: S. cerevisiae deletion strains, locus YJR075W, strain HOC1, stronger effect = lower value 0.987 | S. cerevisiae deletion strains, locus YKL009W, strain mrt4, stronger effect = lower value 0.971 | S. cerevisiae deletion strains, locus YKL068W, stronger effect = lower value 0.978 | S. cerevisiae deletion strains, locus YKL085W, strain MDH1 (second series), stronger effect = lower value 1.01 | S. cerevisiae deletion strains, locus YKL085W, strain MDH1, stronger effect = lower value 1.01 | S. cerevisiae deletion strains, locus YKL160W, strain elf1, stronger effect = lower value 1 | S. cerevisiae deletion strains, locus YKL190W, strain CNB1, stronger effect = lower value 0.986 | S. cerevisiae deletion strains, locus YKR001C, strain vps1, stronger effect = lower value 0.982 | S. cerevisiae deletion strains, locus YKR026C, strain gcn3, stronger effect = lower value 1 | S. cerevisiae deletion strains, locus YKR091W, strain srl3, stronger effect = lower value 0.993 | S. cerevisiae deletion strains, locus YLL001W, strain dnm1, stronger effect = lower value 0.981 | S. cerevisiae deletion strains, locus YLL026W, stronger effect = lower value 1.01 | S. cerevisiae deletion strains, locus YLL041C, strain sdh2, stronger effect = lower value 1 | S. cerevisiae deletion strains, locus YLR027C, strain aat2, stronger effect = lower value 1.01 | S. cerevisiae deletion strains, locus YLR039C, strain RIC1, stronger effect = lower value 0.903 | S. cerevisiae deletion strains, locus YLR058C, strain SHM2, stronger effect = lower value 0.991 | S. cerevisiae deletion strains, locus YLR102C, strain apc9, stronger effect = lower value 0.979 | S. cerevisiae deletion strains, locus YLR113W, strain HOG1, stronger effect = lower value 1.02 | S. cerevisiae deletion strains, locus YLR221C, strain rsa3, stronger effect = lower value 1.03 | S. cerevisiae deletion strains, locus YLR258W, strain gsy2, stronger effect = lower value 1.03 | S. cerevisiae deletion strains, locus YLR262C, strain YPT6 (second series), stronger effect = lower value 0.989 | S. cerevisiae deletion strains, locus YLR262C, strain YPT6, stronger effect = lower value 0.908 | S. cerevisiae deletion strains, locus YLR268W, strain sec22, stronger effect = lower value 0.988 | S. cerevisiae deletion strains, locus YLR320W, strain mms22, stronger effect = lower value 1.03 | S. cerevisiae deletion strains, locus YLR330W, strain CHS5, stronger effect = lower value 0.982 | S. cerevisiae deletion strains, locus YLR342W, strain FKS1 (second series), stronger effect = lower value 0.998 | S. cerevisiae deletion strains, locus YLR342W, strain FKS1, stronger effect = lower value 1.01 | S. cerevisiae deletion strains, locus YLR357W, strain rsc2, stronger effect = lower value 0.993 | S. cerevisiae deletion strains, locus YLR370C, strain arc18, stronger effect = lower value 1 | S. cerevisiae deletion strains, locus YLR371W, strain rom2, stronger effect = lower value 0.969 | S. cerevisiae deletion strains, locus YLR384C, strain iki3, stronger effect = lower value 0.988 | S. cerevisiae deletion strains, locus YLR418C, strain cdc73, stronger effect = lower value 1 | S. cerevisiae deletion strains, locus YML016C, strain PPZ1, stronger effect = lower value 0.993 | S. cerevisiae deletion strains, locus YML032C, strain rad52, stronger effect = lower value 0.973 | S. cerevisiae deletion strains, locus YML120C, strain ndi1, stronger effect = lower value 0.999 | S. cerevisiae deletion strains, locus YML124C, strain tub3, stronger effect = lower value 0.98 | S. cerevisiae deletion strains, locus YMR058W, strain fet3, stronger effect = lower value 1.03 | S. cerevisiae deletion strains, locus YMR078C, strain ctf18, stronger effect = lower value 0.976 | S. cerevisiae deletion strains, locus YMR125W, strain sto1, stronger effect = lower value 0.988 | S. cerevisiae deletion strains, locus YMR129W, stronger effect = lower value 0.996 | S. cerevisiae deletion strains, locus YMR205C, strain PFK2, stronger effect = lower value 0.983 | S. cerevisiae deletion strains, locus YMR223W, strain ubp8, stronger effect = lower value 0.977 | S. cerevisiae deletion strains, locus YMR231W, strain pep5, stronger effect = lower value 0.986 | S. cerevisiae deletion strains, locus YMR263W, strain SAP30, stronger effect = lower value 0.985 and 1 | S. cerevisiae deletion strains, locus YMR307W, strain GAS1, stronger effect = lower value 0.924 | S. cerevisiae deletion strains, locus YNL067W, strain RPL9B, stronger effect = lower value 0.991 | S. cerevisiae deletion strains, locus YNL071W, strain lat1, stronger effect = lower value 1.01 | S. cerevisiae deletion strains, locus YNL128W, strain TEP1, stronger effect = lower value 0.981 | S. cerevisiae deletion strains, locus YNL153C, strain GIM3, stronger effect = lower value 0.994 | S. cerevisiae deletion strains, locus YNL175C, strain NOP13, stronger effect = lower value 0.992 | S. cerevisiae deletion strains, locus YNL183C, strain NPR1, stronger effect = lower value 0.953 | S. cerevisiae deletion strains, locus YNL197C, strain WHI3, stronger effect = lower value 1.01 | S. cerevisiae deletion strains, locus YNL209W, strain ssb2, stronger effect = lower value 1.01 | S. cerevisiae deletion strains, locus YNL224C, strain SQS1, stronger effect = lower value 0.992 | S. cerevisiae deletion strains, locus YNL233W, strain BNI4, stronger effect = lower value 1 | S. cerevisiae deletion strains, locus YNL248C, strain rpa49, stronger effect = lower value 0.996 | S. cerevisiae deletion strains, locus YNL250W, strain rad50, stronger effect = lower value 0.978 | S. cerevisiae deletion strains, locus YNL271C, strain bni1, stronger effect = lower value 0.974 | S. cerevisiae deletion strains, locus YNL298W, strain CLA4, stronger effect = lower value 0.98 | S. cerevisiae deletion strains, locus YNL307C, strain MCK1, stronger effect = lower value 0.982 | S. cerevisiae deletion strains, locus YNL322C, strain KRE1 (second series), stronger effect = lower value 0.989 | S. cerevisiae deletion strains, locus YNL322C, strain KRE1, stronger effect = lower value 0.987 and 1.01 | S. cerevisiae deletion strains, locus YNR049C, strain mso1, stronger effect = lower value 1 | S. cerevisiae deletion strains, locus YNR052C, strain pop2, stronger effect = lower value 0.979 | S. cerevisiae deletion strains, locus YOL006C, strain TOP1, stronger effect = lower value 1.01 | S. cerevisiae deletion strains, locus YOL012C, strain htz1 0.756 | S. cerevisiae deletion strains, locus YOL147C, strain pex11, stronger effect = lower value 0.985 | S. cerevisiae deletion strains, locus YOR001W, strain rrp6, stronger effect = lower value 1.03 | S. cerevisiae deletion strains, locus YOR061W, strain CKA2, stronger effect = lower value 0.992 | S. cerevisiae deletion strains, locus YOR069W, strain VPS5, stronger effect = lower value 0.99 | S. cerevisiae deletion strains, locus YOR070C, strain gyp1, stronger effect = lower value 0.999 | S. cerevisiae deletion strains, locus YOR080W, strain dia2, stronger effect = lower value 1 | S. cerevisiae deletion strains, locus YOR083W, strain WHI5 (second series), stronger effect = lower value 0.995 | S. cerevisiae deletion strains, locus YOR083W, strain WHI5, stronger effect = lower value 0.999 | S. cerevisiae deletion strains, locus YOR106W, strain vam3, stronger effect = lower value 0.99 | S. cerevisiae deletion strains, locus YOR136W, strain idh2, stronger effect = lower value 0.986 | S. cerevisiae deletion strains, locus YOR144C, strain elg1, stronger effect = lower value 0.97 | S. cerevisiae deletion strains, locus YOR184W, strain ser1, stronger effect = lower value 0.968 | S. cerevisiae deletion strains, locus YOR231W, strain MKK1, stronger effect = lower value 0.971 | S. cerevisiae deletion strains, locus YOR265W, strain rbl2, stronger effect = lower value 0.997 | S. cerevisiae deletion strains, locus YOR270C, strain vph1, stronger effect = lower value 1.04 | S. cerevisiae deletion strains, locus YOR290C, strain snf2, stronger effect = lower value 0.982 | S. cerevisiae deletion strains, locus YOR316C, strain cot1, stronger effect = lower value 0.989 | S. cerevisiae deletion strains, locus YPL051W, strain arl3, stronger effect = lower value 1.03 | S. cerevisiae deletion strains, locus YPL055C, strain LGE1, stronger effect = lower value 0.972 and 1.02 | S. cerevisiae deletion strains, locus YPL078C, strain atp4, stronger effect = lower value 0.981 | S. cerevisiae deletion strains, locus YPL106C, strain sse1, stronger effect = lower value 1.04 | S. cerevisiae deletion strains, locus YPL240C, strain hsp82, stronger effect = lower value 1.01 | S. cerevisiae deletion strains, locus YPL241C, strain CIN2, stronger effect = lower value 0.941 | S. cerevisiae deletion strains, locus YPL256C, strain CLN2, stronger effect = lower value 0.991 | S. cerevisiae deletion strains, locus YPR119W, strain clb2, stronger effect = lower value 0.993 | S. cerevisiae deletion strains, locus YPR141C, strain kar3, stronger effect = lower value 0.979 | S. cerevisiae deletion strains, locus YPR163C, strain tif3, stronger effect = lower value 0.986 | S. cerevisiae deletion strains, locus YPR167C, strain met16, stronger effect = lower value 0.996 | S. cerevisiae deletion strains, strain wtn01, stronger effect = lower value 1.01 | S. cerevisiae strains, strain wild type, stronger effect = lower value 0.999
